Data: paper PMC4081100, “A DNA-binding-site landscape and regulatory network analysis for NAC transcription factors in Arabidopsis thaliana”

Columns and labels:
Test in all cases: universal protein binding microarray (PBM); transcription factors of Arabidopsis thaliana; high values mean tight binding
Conditions in all cases: protein: recombinant; tags: GST; chain copies: 2; dsDNA, one strand shown
GST-ANAC092(1-176) = target: T1, GST-ANAC092(1-176) (Arabidopsis thaliana, UniProt Q9FKA0 1-176)
T1 sequence: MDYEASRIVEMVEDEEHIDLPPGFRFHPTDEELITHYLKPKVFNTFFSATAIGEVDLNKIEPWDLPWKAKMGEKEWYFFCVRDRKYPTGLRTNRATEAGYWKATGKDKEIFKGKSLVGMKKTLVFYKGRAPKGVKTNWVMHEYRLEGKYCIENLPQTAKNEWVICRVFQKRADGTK
How it was run: (§1)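 Protein amounts were determined by A280 or anti-GST western blot after glutathione–Sepharose 4B purification of GST-tagged proteins induced in cells, with zinc acetate included for zinc-finger proteins. Duplicate runs at 200 to 500 nM final were done on custom all-10-mer Agilent 4 × 180K arrays made double-stranded by primer extension. The normalised enrichment score (E-score) over gapped and ungapped 8-mers is the measure of binding.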

GST-NTL6(1-168) = GST-NTL6(1-168) (Arabidopsis thaliana, UniProt Q9SCK6 1-168)
Chain of GST-NTL6(1-168) (Q9SCK6 1-168): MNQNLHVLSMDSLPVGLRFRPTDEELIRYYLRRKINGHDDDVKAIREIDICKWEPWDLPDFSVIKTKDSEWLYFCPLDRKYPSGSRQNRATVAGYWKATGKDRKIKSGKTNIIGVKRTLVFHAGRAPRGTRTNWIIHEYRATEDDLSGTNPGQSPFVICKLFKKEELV
How it was run: as §1

GST-ANAC019 NAC domain = target: T2, GST-ANAC019 NAC domain (Arabidopsis thaliana, UniProt Q9C932 14-162)
T2 sequence: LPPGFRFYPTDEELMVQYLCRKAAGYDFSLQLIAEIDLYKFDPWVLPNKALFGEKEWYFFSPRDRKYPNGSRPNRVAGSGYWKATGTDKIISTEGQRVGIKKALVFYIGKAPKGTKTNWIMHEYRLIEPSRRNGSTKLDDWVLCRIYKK
How it was run: as §1

GST-ANAC055(1-171) = target: T3, GST-ANAC055(1-171) (Arabidopsis thaliana, UniProt Q9LDY8 1-171)
T3 sequence: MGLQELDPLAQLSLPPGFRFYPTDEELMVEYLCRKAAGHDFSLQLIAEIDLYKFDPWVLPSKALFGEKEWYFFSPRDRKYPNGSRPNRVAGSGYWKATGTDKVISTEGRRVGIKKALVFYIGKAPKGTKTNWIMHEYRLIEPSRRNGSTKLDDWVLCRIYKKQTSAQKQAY
How it was run: as §1

GST-ATAF1 NAC domain = target: T4, GST-ATAF1 NAC domain (Arabidopsis thaliana, UniProt Q39013 7-158)
T4 sequence: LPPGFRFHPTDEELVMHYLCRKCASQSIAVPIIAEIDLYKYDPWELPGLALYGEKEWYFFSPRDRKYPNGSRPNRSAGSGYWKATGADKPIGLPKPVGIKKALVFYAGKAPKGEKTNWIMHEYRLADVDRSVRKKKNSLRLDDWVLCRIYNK
How it was run: as §1

[1] = target: T5, GST-ANAC092(1-285) full length (Arabidopsis thaliana, UniProt Q9FKA0 1-285)
T5 sequence: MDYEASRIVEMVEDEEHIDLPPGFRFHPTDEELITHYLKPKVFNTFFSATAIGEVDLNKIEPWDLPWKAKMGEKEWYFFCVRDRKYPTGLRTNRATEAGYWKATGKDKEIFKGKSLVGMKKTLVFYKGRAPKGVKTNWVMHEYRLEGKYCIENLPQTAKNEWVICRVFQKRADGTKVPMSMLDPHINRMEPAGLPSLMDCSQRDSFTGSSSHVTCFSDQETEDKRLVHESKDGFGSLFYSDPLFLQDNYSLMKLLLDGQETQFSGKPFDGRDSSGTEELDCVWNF
How it was run: as §1

GST-NAP(1-166) = target: T6, GST-NAP(1-166) (Arabidopsis thaliana, UniProt O49255 1-166)
T6 sequence: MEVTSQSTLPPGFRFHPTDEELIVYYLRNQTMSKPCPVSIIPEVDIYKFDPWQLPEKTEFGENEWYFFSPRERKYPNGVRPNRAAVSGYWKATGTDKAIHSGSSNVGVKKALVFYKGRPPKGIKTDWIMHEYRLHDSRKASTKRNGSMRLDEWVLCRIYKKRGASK
How it was run: as §1

GST-NST2(1-184) = target: T7, GST-NST2(1-184) (Arabidopsis thaliana, UniProt Q9M274 1-184)
T7 sequence: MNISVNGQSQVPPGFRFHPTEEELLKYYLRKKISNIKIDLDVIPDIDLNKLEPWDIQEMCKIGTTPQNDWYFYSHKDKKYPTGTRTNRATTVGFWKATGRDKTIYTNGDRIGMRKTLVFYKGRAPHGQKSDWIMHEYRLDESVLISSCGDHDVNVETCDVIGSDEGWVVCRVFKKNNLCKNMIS
How it was run: as §1

GST-NTL8 NAC domain = target: T8, GST-NTL8 NAC domain (Arabidopsis thaliana, UniProt Q9XIN7 14-156)
T8 sequence: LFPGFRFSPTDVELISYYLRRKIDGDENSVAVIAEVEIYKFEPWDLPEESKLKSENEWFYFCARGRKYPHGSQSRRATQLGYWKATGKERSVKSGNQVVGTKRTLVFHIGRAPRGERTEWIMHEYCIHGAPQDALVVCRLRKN
How it was run: as §1

GST-SND1(1-203) = target: T9, GST-SND1(1-203) (Arabidopsis thaliana, UniProt Q9LPI7 1-203)
T9 sequence: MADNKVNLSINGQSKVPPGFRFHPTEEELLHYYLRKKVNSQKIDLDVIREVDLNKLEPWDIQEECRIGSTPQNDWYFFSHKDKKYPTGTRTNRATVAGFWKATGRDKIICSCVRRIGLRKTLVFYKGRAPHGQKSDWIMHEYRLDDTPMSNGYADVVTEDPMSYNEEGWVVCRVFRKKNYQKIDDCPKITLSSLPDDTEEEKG
How it was run: as §1

GST-VND3 NAC domain = target: T10, GST-VND3 NAC domain (Arabidopsis thaliana, UniProt Q9FH59 12-162)
T10 sequence: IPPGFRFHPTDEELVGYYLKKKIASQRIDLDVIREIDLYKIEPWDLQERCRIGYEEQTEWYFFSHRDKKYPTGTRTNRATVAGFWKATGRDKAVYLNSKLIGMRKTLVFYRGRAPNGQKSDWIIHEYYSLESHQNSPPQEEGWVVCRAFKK
How it was run: as §1

GST-VND7 NAC domain = target: T11, GST-VND7 NAC domain (Arabidopsis thaliana, UniProt Q9C8W9 9-158)
T11 sequence: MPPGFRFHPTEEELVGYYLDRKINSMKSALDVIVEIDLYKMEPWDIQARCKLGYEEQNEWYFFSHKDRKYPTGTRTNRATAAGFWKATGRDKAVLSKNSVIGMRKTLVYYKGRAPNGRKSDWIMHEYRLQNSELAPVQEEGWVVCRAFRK
How it was run: as §1

Sequence	binding signal (GST-ANAC092(1-176)) [E-score]	binding signal (GST-NTL6(1-168)) [E-score]	binding signal (GST-ANAC019 NAC domain) [E-score]	binding signal (GST-ANAC055(1-171)) [E-score]	binding signal (GST-ATAF1 NAC domain) [E-score]	binding signal [1] [E-score]	binding signal (GST-NAP(1-166)) [E-score]	binding signal (GST-NST2(1-184)) [E-score]	binding signal (GST-NTL8 NAC domain) [E-score]	binding signal (GST-SND1(1-203)) [E-score]	binding signal (GST-VND3 NAC domain) [E-score]	binding signal (GST-VND7 NAC domain) [E-score]
AAGTAAAG	0.275	0.432	0.107	0.168	0.189	0.32	0.0549	0.265	0.27	0.328	0.175	0.181
AACGTGTA	0.403	0.0638	0.165	0.2	0.266	0.432	0.125	0.265		0.295	0.275	0.0615
ATACGTAT	0.156	0.12	0.281	0.379	0.231	0.37	0.445	0.186		0.211	0.347	0.293
AACACGCC	0.391	0.094	0.238	0.253	0.0901	0.431	0.184	0.144		0.144	0.1	0.0653
ACACACGC	0.37	0.0666	0.169	0.199	0.135	0.423	0.0855	0.221		0.221	0.198	0.213
ACGTCACT	0.383	0.0658	0.365	0.342	0.354	0.406	0.354	0.234		0.314	0.355	0.328
CTTACGTA	0.423	0.161	0.457	0.421	0.407	0.435	0.363	0.313	0.219	0.405	0.43	0.433
